From PubChem BioAssay (NCI)
About 83,000 compounds went through this panel and 20% of them were active in at least one assay; those are over-represented in the sample as a whole.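 Cell lines were cultured in 96-well plates, exposed to a single compound concentration, and assessed for percent growth 48 hours later.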 Values without a mark were called inactive. The source made the active and inactive calls. How the source made its calls: active means growth percent below 10; inactive means the rest.

System: MDA-MB-468 breast
Assay: NCI-60 one-dose screen, 48 h (100 = growth as untreated, 0 = no growth, -100 = all killed)
Conditions: 10 µM unless noted

SMILES | growth
CCOC(=O)C(=O)C=P(c1ccccc1)(c1ccccc1)c1ccccc1 | 114%
Cc1ccccc1/C=C/c1nn2c(-c3ccoc3C)nnc2s1 | 91.7%
COC(=O)/C(=C\c1c(-c2ccccc2)[nH]c2ccccc12)S(C)(=O)=O | 36.3%
CCSc1ccc(C2C(Br)C(=O)N2c2cc(OC)c(OC)c(OC)c2)cc1 (stereo unspecified) | 27.7%
O=C(CCl)NC1c2ccccc2Oc2ccccc21 | 71.5%
O=[N+]([O-])c1ccc(NC(=S)N/N=C/c2cc3ccccc3n3nnnc23)cc1 | 61.7%
COc1ccc(NC(=O)Nc2ccc(OCCCCCC(=O)NO)cc2)cc1 | 93.1%
N#Cc1c(Nc2ccc(N3CCOCC3)cc2)nc(SCC(=O)c2ccc(Br)cc2)nc1-c1ccccc1 | 113%
O=C1/C(=C/c2ccc(OCCCOc3ccc(Cl)cc3)cc2)N=C2SCCCN12 | 61.2%
COCc1c(-c2ccc(NC(=O)Nc3cc(C(F)(F)F)ccc3F)c(F)c2)c2c(N)ncnn2c1CN1CCOCC1 | -54.8% (active)
CN(Cc1cccc(C(F)(F)F)c1)C(=O)[C@@H](CC(=O)N1CCC(N2CCCCC2)CC1)N1C(=O)[C@@H](N2C(=O)OC[C@@H]2c2ccccc2)[C@H]1/C=C/c1ccccc1 | 60.5%
CC1(C)CC[C@]23CC[C@]4(C)[C@H](CC[C@@H]5[C@@]6(C)C/C(=C/c7ccncc7)C(=O)C(C)(C)[C@@H]6CC[C@]54C)[C@H]2[C@H]1OC3=O | 58.8% [100 µM]
O=C(Nc1cccc(C(F)(F)F)c1)Nc1ccc(OCc2nnc(-c3ccc(Cl)cc3)o2)c(F)c1 | 68.2%
COc1ccc2c(-c3ccc(F)cc3)c(C#N)c(=NC(C)=O)oc2c1 | -8.32% (active)
O=c1c2cccc3c(Nc4ccc(Br)cn4)ccc(c32)c2nc3ccccc3n12 | -64.7% (active)
NS(=O)(=O)c1cc2c(cc1Cl)NC=NS2(=O)=O | 108%
C/C(CCC(=O)O)=N/Nc1ccc([N+](=O)[O-])cc1 | 83.7%
CCOC(=O)Cn1c(O)c(N=Nc2ccc(S(N)(=O)=O)cc2)c2cc(Br)ccc21 | 96.4%

SMILES | growth
O=C(/C=C/C=C/c1c(C2CC2)nc2ccccc2c1-c1ccc(F)cc1)c1cccs1 | 4.94% (active)
Cc1[nH]c(C(=O)Nc2ccccc2OCc2cccc(C(=O)NC3CCNC3)c2)c(Cl)c1Cl (stereo unspecified) | 22%
C[N+](C)(C)c1ncnc2nc[nH]c12 | 90.3%
COC12C=C/C(=C(/C(=O)OCc3cncnc3)C(=O)CCCCCCCCC3(OC)C=C/C(=C(/C(=O)OCc4cncnc4)C(=O)CCCCCCCC1)O3)O2 | -39.8% (active)
CC(=O)OC[C@]1(C)C=C2C(=O)[C@](C)(O)C3(CC3)C(C)=C2[C@H]1OC(C)=O | 21.6%
CC(=O)Nc1ccc(C=Nc2ccc3ccccc3c2)cc1 | 107%
CCOC(=O)C1=C(C)NC(SCc2nnc(-c3ccc(Cl)cc3)o2)=NC1c1ccc(Cl)cc1 (stereo unspecified) | 48.9%
Cc1nc2ccccc2n1CC1C(=O)NC(=O)NC1=O | 107%
COc1ccc(-c2c(NC(=O)Nc3ccc(Cl)c(C(F)(F)F)c3)cnn2-c2ccc(S(N)(=O)=O)cc2)cc1 | 26.7%
O=C1/C(=C/c2ccc(-c3ccc(Cl)cc3)o2)SC(=S)N1CCc1ccc(O)cc1 | 87%
COC1CCC(N2C(=O)CNc3ncc(-c4ccc(C(C)(C)O)nc4)nc32)CC1 (stereo unspecified) | -25.2% (active)
CCCN1CCN(c2ccc3nc(-c4ccc5nc(-c6ccc(C(F)(F)F)cc6)[nH]c5c4)[nH]c3c2)CC1 | -63.6% (active)
Cc1cc(C(=O)Nc2cc(Nc3ncccc3-c3ncnc4nc[nH]c34)ccc2F)cc(C(F)(F)F)c1 | 93.6%
Cc1c2ccccc2nc2cc3c(cc12)[C@H]1CC[C@]2(C)C(=O)CC[C@H]2[C@@H]1CC3 | 91.3%
CCN(CCCOc1ccc2c(Nc3cc(CC(=O)Nc4cccc(F)c4)[nH]n3)ncnc2c1)CCOP(=O)(O)O | 67.6%
COc1ccc(-c2nc3ncccn3c2-c2nnc(-c3ccc(F)cc3)o2)cc1 | 100%
O=c1[nH]c2c(s1)CCCC2CN1CCCCC1 (stereo unspecified) | 109%
Oc1[nH]c2ccc(Cl)cc2c1/C=c1/ccc2c(c1)N=C(c1cccs1)N=2 | 55.2%
